From PubChem BioAssay AID1159580 (chemical genetic matrix, 2015)
Hit rate of the full screen: of about 5,500 compounds, about 2,000 (36%) were called active. Another 18% or so got no clear call; they are omitted. Rule as the data show it: active = normalized growth mostly below about 0.91 (no sharp cut-off); inconclusive = no clear call, values can overlap the other calls; inactive = mostly above about 0.92. Some of the results follow.

Test: chemical genetic growth profiling, strain panel (AID 1159580);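 also: tested at 20 µM; growth read once vehicle control cultures reached saturation at 30 °C; 1 = growth at the plate median or of vehicle wells; lower values mean less growth of the strain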
Details: growth OD

Measured: normalized growth

C#C[C@]1(O)CCC2C3CCC4=CC(=O)CC[C@@H]4C3CC[C@@]21C (some centres undefined)
inactive: S. cerevisiae deletion strains, locus YJR066W, strain TOR1, stronger effect = lower value 0.909 | S. cerevisiae deletion strains, locus YKL009W, strain mrt4, stronger effect = lower value 0.954 | S. cerevisiae deletion strains, locus YKL068W, stronger effect = lower value 0.989 | S. cerevisiae deletion strains, locus YKL085W, strain MDH1 (second series), stronger effect = lower value 0.986 | S. cerevisiae deletion strains, locus YKL085W, strain MDH1, stronger effect = lower value 0.986 | S. cerevisiae deletion strains, locus YKL160W, strain elf1, stronger effect = lower value 1.01 | S. cerevisiae deletion strains, locus YKL190W, strain CNB1, stronger effect = lower value 0.977 | S. cerevisiae deletion strains, locus YKR001C, strain vps1, stronger effect = lower value 0.946 | S. cerevisiae deletion strains, locus YKR026C, strain gcn3, stronger effect = lower value 0.979 | S. cerevisiae deletion strains, locus YKR091W, strain srl3, stronger effect = lower value 0.982 | S. cerevisiae deletion strains, locus YLL001W, strain dnm1, stronger effect = lower value 0.972 | S. cerevisiae deletion strains, locus YLL026W, stronger effect = lower value 0.994 | S. cerevisiae deletion strains, locus YLL041C, strain sdh2, stronger effect = lower value 0.974 | S. cerevisiae deletion strains, locus YLR027C, strain aat2, stronger effect = lower value 0.983 | S. cerevisiae deletion strains, locus YLR039C, strain RIC1, stronger effect = lower value 0.862 | S. cerevisiae deletion strains, locus YLR058C, strain SHM2, stronger effect = lower value 0.989 | S. cerevisiae deletion strains, locus YLR102C, strain apc9, stronger effect = lower value 0.978 | S. cerevisiae deletion strains, locus YLR113W, strain HOG1, stronger effect = lower value 0.958 | S. cerevisiae deletion strains, locus YLR221C, strain rsa3, stronger effect = lower value 0.991 | S. cerevisiae deletion strains, locus YLR258W, strain gsy2, stronger effect = lower value 0.993 | S. cerevisiae deletion strains, locus YLR262C, strain YPT6 (second series), stronger effect = lower value 0.916 | S. cerevisiae deletion strains, locus YLR262C, strain YPT6, stronger effect = lower value 0.818 | S. cerevisiae deletion strains, locus YLR268W, strain sec22, stronger effect = lower value 0.94 | S. cerevisiae deletion strains, locus YLR320W, strain mms22, stronger effect = lower value 0.98 | S. cerevisiae deletion strains, locus YLR330W, strain CHS5, stronger effect = lower value 0.995 | S. cerevisiae deletion strains, locus YLR342W, strain FKS1 (second series), stronger effect = lower value 0.923 | S. cerevisiae deletion strains, locus YLR342W, strain FKS1, stronger effect = lower value 0.976 | S. cerevisiae deletion strains, locus YLR357W, strain rsc2, stronger effect = lower value 0.988 | S. cerevisiae deletion strains, locus YLR370C, strain arc18, stronger effect = lower value 0.969 | S. cerevisiae deletion strains, locus YLR371W, strain rom2, stronger effect = lower value 0.983 | S. cerevisiae deletion strains, locus YLR384C, strain iki3, stronger effect = lower value 0.982 | S. cerevisiae deletion strains, locus YLR418C, strain cdc73, stronger effect = lower value 0.915 | S. cerevisiae deletion strains, locus YML016C, strain PPZ1, stronger effect = lower value 0.991 | S. cerevisiae deletion strains, locus YML032C, strain rad52, stronger effect = lower value 0.978 | S. cerevisiae deletion strains, locus YML120C, strain ndi1, stronger effect = lower value 0.977 | S. cerevisiae deletion strains, locus YML124C, strain tub3, stronger effect = lower value 0.98 | S. cerevisiae deletion strains, locus YMR058W, strain fet3, stronger effect = lower value 0.965 | S. cerevisiae deletion strains, locus YMR078C, strain ctf18, stronger effect = lower value 0.964 | S. cerevisiae deletion strains, locus YMR125W, strain sto1, stronger effect = lower value 0.995 | S. cerevisiae deletion strains, locus YMR129W, stronger effect = lower value 0.974 | S. cerevisiae deletion strains, locus YMR205C, strain PFK2, stronger effect = lower value 0.985 | S. cerevisiae deletion strains, locus YMR223W, strain ubp8, stronger effect = lower value 0.971 | S. cerevisiae deletion strains, locus YMR231W, strain pep5, stronger effect = lower value 0.981 | S. cerevisiae deletion strains, locus YMR307W, strain GAS1, stronger effect = lower value 0.874 | S. cerevisiae deletion strains, locus YNL067W, strain RPL9B, stronger effect = lower value 0.969 | S. cerevisiae deletion strains, locus YNL071W, strain lat1, stronger effect = lower value 0.964 | S. cerevisiae deletion strains, locus YNL128W, strain TEP1, stronger effect = lower value 0.992 | S. cerevisiae deletion strains, locus YNL183C, strain NPR1, stronger effect = lower value 0.924 | S. cerevisiae deletion strains, locus YNL209W, strain ssb2, stronger effect = lower value 0.997 | S. cerevisiae deletion strains, locus YNL233W, strain BNI4, stronger effect = lower value 0.996 | S. cerevisiae deletion strains, locus YNL248C, strain rpa49, stronger effect = lower value 0.985 | S. cerevisiae deletion strains, locus YNL250W, strain rad50, stronger effect = lower value 0.981 | S. cerevisiae deletion strains, locus YNL271C, strain bni1, stronger effect = lower value 0.964 | S. cerevisiae deletion strains, locus YNL298W, strain CLA4, stronger effect = lower value 0.976 | S. cerevisiae deletion strains, locus YNL322C, strain KRE1 (second series), stronger effect = lower value 0.98 | S. cerevisiae deletion strains, locus YNR049C, strain mso1, stronger effect = lower value 0.984 | S. cerevisiae deletion strains, locus YNR052C, strain pop2, stronger effect = lower value 0.97 | S. cerevisiae deletion strains, locus YOL006C, strain TOP1, stronger effect = lower value 0.919 | S. cerevisiae deletion strains, locus YOL012C, strain htz1 1.68 | S. cerevisiae deletion strains, locus YOL147C, strain pex11, stronger effect = lower value 0.983 | S. cerevisiae deletion strains, locus YOR001W, strain rrp6, stronger effect = lower value 0.943 | S. cerevisiae deletion strains, locus YOR061W, strain CKA2, stronger effect = lower value 0.985 | S. cerevisiae deletion strains, locus YOR069W, strain VPS5, stronger effect = lower value 0.988 | S. cerevisiae deletion strains, locus YOR070C, strain gyp1, stronger effect = lower value 0.986 | S. cerevisiae deletion strains, locus YOR080W, strain dia2, stronger effect = lower value 0.994 | S. cerevisiae deletion strains, locus YOR083W, strain WHI5, stronger effect = lower value 1.03 | S. cerevisiae deletion strains, locus YOR106W, strain vam3, stronger effect = lower value 0.999 | S. cerevisiae deletion strains, locus YOR136W, strain idh2, stronger effect = lower value 0.997 | S. cerevisiae deletion strains, locus YOR144C, strain elg1, stronger effect = lower value 0.98 | S. cerevisiae deletion strains, locus YOR231W, strain MKK1, stronger effect = lower value 0.984 | S. cerevisiae deletion strains, locus YOR265W, strain rbl2, stronger effect = lower value 0.983 | S. cerevisiae deletion strains, locus YOR270C, strain vph1, stronger effect = lower value 0.901 | S. cerevisiae deletion strains, locus YOR290C, strain snf2, stronger effect = lower value 0.981 | S. cerevisiae deletion strains, locus YOR316C, strain cot1, stronger effect = lower value 0.978 | S. cerevisiae deletion strains, locus YPL051W, strain arl3, stronger effect = lower value 0.986 | S. cerevisiae deletion strains, locus YPL055C, strain LGE1, stronger effect = lower value 0.997 | S. cerevisiae deletion strains, locus YPL078C, strain atp4, stronger effect = lower value 0.974 | S. cerevisiae deletion strains, locus YPL106C, strain sse1, stronger effect = lower value 1.06 | S. cerevisiae deletion strains, locus YPL240C, strain hsp82, stronger effect = lower value 0.991 | S. cerevisiae deletion strains, locus YPL241C, strain CIN2, stronger effect = lower value 0.996 | S. cerevisiae deletion strains, locus YPL256C, strain CLN2, stronger effect = lower value 0.942 | S. cerevisiae deletion strains, locus YPR119W, strain clb2, stronger effect = lower value 0.982 | S. cerevisiae deletion strains, locus YPR141C, strain kar3, stronger effect = lower value 0.982 | S. cerevisiae deletion strains, locus YPR163C, strain tif3, stronger effect = lower value 0.986 | S. cerevisiae deletion strains, locus YPR167C, strain met16, stronger effect = lower value 0.977 | S. cerevisiae deletion strains, strain wtn01, stronger effect = lower value 0.962 | S. cerevisiae strains, strain wild type, stronger effect = lower value 0.986
active: S. cerevisiae deletion strains, locus YNL307C, strain MCK1, stronger effect = lower value 0.902 | S. cerevisiae deletion strains, locus YOR184W, strain ser1, stronger effect = lower value 0.848
